# Out of some 62,000 compounds screened, about 35 (0.06%) were called active. This is one part of a sample in which actives are shown more often than they occur. Values without a mark were called inactive. No stated cut-off is given here; in the data, active means inhibition above about 32% (passing the limit was not always enough); inconclusive means no clear call, values can overlap the other calls.
# Target: Cathepsin S (Homo sapiens) (UniProt P25774)
# Experiment: inhibitors of human cathepsin S, biochemical, compound mixtures (AID 501);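 further: 0% = enzyme without compound and 100% = blank without enzyme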
# Conditions: recombinant cathepsin S, AMC dipeptide fluorescence, pooled mixtures; stronger effect = higher value;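 tested at 5 µM per compound within 10-compound mixtures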
# Cathepsin S (Homo sapiens), sequence (P25774 115-331 limits assumed): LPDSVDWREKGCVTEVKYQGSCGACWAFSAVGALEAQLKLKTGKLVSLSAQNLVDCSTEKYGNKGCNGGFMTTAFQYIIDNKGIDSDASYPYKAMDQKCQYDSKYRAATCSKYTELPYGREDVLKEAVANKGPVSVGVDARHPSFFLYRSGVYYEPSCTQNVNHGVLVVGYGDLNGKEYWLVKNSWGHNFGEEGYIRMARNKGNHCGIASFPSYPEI
row,SMILES,inhibition
1,O=C(CN1CCN(c2ncc(C(F)(F)F)cc2Cl)CC1)Nc1ccc2c(c1)OCO2,13.5%
2,CCOc1ccc(C2C(C(=O)O)c3ccccc3C(=O)N2CCN2CCOCC2)cc1 (configuration not stated),39.9%
3,Cc1cc(C(F)(F)F)nn1-c1nc(-c2ccco2)cc(C(F)(F)F)n1,7.66%
4,Cc1cccc(N2CCN(C(=O)C3CCN(S(=O)(=O)c4cnc[nH]4)CC3)CC2)c1C,-2.09%
5,Cc1cnc(NC(=O)CSc2nnc(-c3ccccc3)n2Cc2ccccc2)s1,11.8%
6,COc1ccc(-c2csc(N3CCN(Cc4ccc5c(c4)OCO5)CC3)n2)cc1,-3.99%
7,Cn1c(=O)[nH]c(=O)c2c1nc(CN(Cc1ccccc1)Cc1ccccc1)n2CCN1CCOCC1,2.01%
8,CCc1ccccc1NC(=O)CSc1nnc([C@@H](NC(=O)OC(C)(C)C)C(C)C)o1,9.29%
9,CC1(C)Cc2ccccc2-c2nnc(-c3cccc(O)c3)n21,-3.6%
10,CCCCSc1nnc(-c2ccc(C)cc2)o1,0.235%
11,CCOC(=O)C(C)Oc1cccc2c(=O)n(CC(=O)N3CCc4ccccc43)ccc12 (configuration not stated),-6.21%
12,CC1(C)CC(=O)C(C=NCc2cccnc2)=C(O)C1,-6.24%
13,Cc1ccc(C(=O)Nc2ccc3c(c2)OCO3)cc1S(=O)(=O)N1CCCCC1,85.5% (active)
14,Cn1c(=NC(=O)CSCC(=O)N2CCOCC2)sc2ccccc21,14.7%
15,Cn1c(=NC(=O)CSCC(=O)N2CCCCC2)sc2ccccc21,6.42%
16,CSc1sc(C)cc1C1C(C#N)=C(N)N(c2cccnc2)C2=C1C(=O)CCC2 (configuration not stated),1.56%
17,CC(NC(=O)CN1CCN(Cc2ccc(Cl)cc2)C1=O)c1ccc2c(c1)OCCO2 (configuration not stated),55.3%
18,COC(=O)[C@H](CCSC)NC(=O)Nc1ccc(OC)cc1,-1.09%
19,Cc1cc(N2CCCC2=O)cc(C)c1S(N)(=O)=O,14%
20,Cc1nn(C)c(C)c1S(=O)(=O)N1CCc2ccccc21,-5.94%
21,CC(C)(CSc1nncn1/N=C/c1ccco1)NS(=O)(=O)c1ccc(Cl)cc1,6.83%
22,COc1cc(Cl)cc(C2NC(=O)NC(C)=C2C(=O)NCc2ccccc2)c1O (configuration not stated),7.15%
23,CSCCC(NS(=O)(=O)/C=C/c1ccccc1)C(=O)N1CCC(C)CC1 (configuration not stated),-1.31%
24,CCOc1ccc(CC(=O)Nc2ccc(S(=O)(=O)Nc3cc(C)on3)cc2)cc1OCC,-4.34%

row,SMILES,inhibition
1,COC(=O)c1[nH]c2cccc(C)c2c1NC(=O)CN1CCCc2ccccc21,51.2% (active)
2,COC(=O)C1(S(=O)(=O)C2(C(=O)OC)CCCC2)CCCC1,-5.82%
3,CC(NC(=O)c1ccco1)C(=O)Nc1nc(-c2ccccn2)cs1 (configuration not stated),12%
4,Cn1c(C(=O)NCCCN2CCN(c3cccc(Cl)c3)CC2)cc2c(=O)n(C)c3ccccc3c21,33% (active)
5,Cc1nnc(C)n1/N=C/c1ccc(C(C)C)cc1,5.16%
6,O=C(Cn1cc2c(n1)CCCCC2)NCCN1CCOCC1,7.2%
7,O=C(O)C1C2C=CC(C2)C1C(=O)N1CCN(CCO)CC1 (configuration not stated),3.18%
8,Cc1cccc(N2CCN(Cc3c(C)n(C)n(-c4ccccc4)c3=O)CC2)c1C,-2.31%
9,Cc1ccc(S(=O)(=O)NCc2cn3ccsc3n2)c(C)c1,-2.17%
10,Cc1cccc(N2CCN(C(=O)c3cc4c(=O)[nH]c5ccccc5c4n3C)CC2)c1C,16.8%
11,CCOC(=O)c1c(C)[nH]c(C)c1C(=O)CSc1nc(N)cc(N)n1,5.32%
12,CCOC(=O)c1sc(=S)n2c1[nH]c(=O)c1ccc(C(=O)OC)cc12,-0.96%
13,COc1ccc(N(C(=O)c2cccnc2)S(=O)(=O)c2ccc3c(c2)n(C)c(=O)n3C)cc1,-5.68%
14,O=C(Cn1nnc(-c2ccccc2)n1)NCc1ccccc1,3.11%
15,CCc1cc2c(=O)c(-c3ccon3)c(N)oc2cc1OC,-1.48%
16,Cc1ccc(-c2nc(CS(=O)CC(=O)N3CCN(c4ncccn4)CC3)c(C)o2)cc1 (configuration not stated),7.31%
17,O=C(O)C1CCCN(S(=O)(=O)c2cccc3cccnc23)C1 (configuration not stated),-4.15%
18,CC1(C)CC(CCC(=O)Nc2ccccc2Cl)C(=O)O1 (configuration not stated),-3.38%
19,CC12COC3(C(=O)Nc4ccc(Cl)cn4)CC1CCC32C (configuration not stated),-6.89%
20,CCOC(=O)C1(c2ccccc2)NC(c2ccc(N(C)C)cc2)C2C(=O)N(C)C(=O)C21 (configuration not stated),12.2%
21,CC(C)C[C@H](NC(=O)[C@@H]1O[C@H]1C(=O)O)C(=O)NCCCCN=C(N)N,117% (active)
22,Cn1c(=O)c(C(=O)Nc2ncccn2)c(O)c2ccccc21,-4.57%
23,CCOC(=O)CSc1nccc(N(C)C)c1C#N,14.4%
